# From PubChem BioAssay
# LASV entry inh: inhibitors of Lassa virus binding or cell entry; Lassa virus pseudotype entry inhibition, cell reporter; Potency, µM (top dose mostly 37.9 µM), for the others: at the top dose activity change, negative = inhibition, usual class: inhibitors; actives 1.2% (n = 300,000); AID 540256; calls by dose curve; tested in HEK293 cells; also: potency is read from the fitted curve at half-maximal effect; % is scaled to controls: 0 for no effect and ±100 for the full control effect; nearly all actives have a fitted effect of over 50% in size
# FMDV inh: antivirals against foot and mouth disease virus | Potency, µM (doses to about 57.9 µM), inactives show top-dose activity change, negative = inhibition, hits mostly inhibitors | actives 1.2% (n = 410,000) | FMDV antiviral cell-based qHTS; calls by dose curve; tested in HEK293T cells; also: read-out not given here; potency is read from the fitted curve at half-maximal effect; % is scaled to controls: 0 for no effect and ±100 for the full control effect; nearly all actives have a fitted effect of over 45% in size
# HCMV antiviral: human cytomegalovirus inhibition; activity change, negative = inhibition, % at 57.5 µM; AID 1259415; actives 4.5% (n = 410,000); HFF cells, HCMV-luciferase reporter, 72 h; stronger effect = lower value; in the data active = activity change below about -60%; inconclusive = no clear call, values can overlap the other calls; inactive = above about -39%; also: % is scaled to controls: 0 for no effect and ±100 for the full control effect
#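 Steps: HFFs plated, 16 h 37C; compounds added; HCMV-luciferase added to MOI 1 PFU/cell; 72 h 37C; OneGlo reagent, 5 min room temperature; luminescence read, normalized to controls.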
# SARS PLpro yeast: inhibitors of SARS-CoV papain-like protease in yeast | S. cerevisiae expressing SARS-CoV PLpro, growth rescue | Potency, µM (highest dose often 32.9 µM), for inactives: at the highest dose activity, positive = growth rescue, most hits filed as activators | actives 0.19% (n = 330,000) | AID 485353; calls by dose curve; also: potency is read from the fitted curve at half-maximal effect; 0% is about no effect; nearly all actives have a fitted effect of over 55% in size
# MARV entry inh: Marburg virus entry inhibition; AID 540276; actives 1.8% (n = 300,000); Potency, µM (titrated, usually from 37.8 µM), inactives show at the highest dose activity change, negative = inhibition, hits mostly inhibitors; Marburg virus pseudotyped entry inhibition, cell reporter; calls by dose curve; tested in HEK293 cells; also: potency is read from the fitted curve at half-maximal effect; % is scaled to controls: 0 for no effect and ±100 for the full control effect
# HCV inhibitor: inhibitors of hepatitis C virus infection. Huh7.5.1 HCVcc-Cre infection, luciferase reporter, 44 h. Potency, µM (top dose mostly 41.8 µM), without a hit: at the top dose activity change, negative = inhibition, hits mostly inhibitors. actives 3.4% (n = 340,000). AID 651820; active = well fitted inhibition curve with a large enough effect; inconclusive = small, poorly fitted or top-dose-only effect, or another doubt; inactive = no such curve, though single readings can be large or run the other way; also: potency is read from the fitted curve at half-maximal effect; % is scaled to controls: 0 for no effect and ±100 for the full control effect
#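 Compounds are dispensed onto cells plated 4 h earlier at 1,000 per well, with HCVcc-Cre virus (about 0.5 moi) added next. Following 44 h of culture, luminescent signal is measured for 15 sec after 15 min with substrate at room temperature.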
# * hit, by the source's call; ? = inconclusive; . = no result shown; [ ] = dose if it differs, or a comment. Only some compounds are listed: those with a hit (about 8% of all), similar ones and a draw of the others.
SMILES,LASV entry inh,FMDV inh,HCMV antiviral,SARS PLpro yeast,MARV entry inh,HCV inhibitor
C/C(=N\NC(=S)NCc1ccccc1)c1ccc2ccccc2c1,2.3µM*,-6%,-24,25%,?,?
CC(=O)Nc1cc(C(=O)NCc2ccc(F)cc2)ccc1Sc1ccc(C)cc1,2%[46.1 µM],-15%,-29,.,.,.
Cc1cc(C)c(NC(=O)Cn2c(=O)n(CCC(=O)NCc3ccccc3Cl)c(=O)c3sccc32)c(C)c1,26%[46.1 µM],4%,-8,.,-28%[46.1 µM],.
Cc1ccccc1-n1nnnc1SCc1csc(-c2ccccc2)n1,13µM*,-29%,54,-2%,?,?
O=C(NCc1ccccc1CN1CCCCC1)c1ccc(Cl)cc1N1CCCC1=O,.,-16%,-6,3%,.,11%
CNc1cc(N2CCCC2)ccc1[N+](=O)[O-],0%,21%,10,2%,6%[46.1 µM],25µM*
Cc1ccsc1C(=O)N(Cc1cc2ccc(F)cc2nc1N1CCC(O)CC1)CC1CCCO1 (stereo not given),.,0%,.,.,.,.
CCCCn1c(-c2nonc2N)nc2ccccc21,-25%,-16%,18,3%,?,?
CCN1C(=O)c2ccccc2Sc2ccc(NC(=O)N3CCN(c4cc(C)ccc4C)CC3)cc21,-4%[46.1 µM],-24%,-61*,.,?,.
CSc1ccc(CC2C(=O)Nc3ccccc32)cc1 (stereo not given),?,26%,?,.,1%[46.1 µM],.
O=C(CN1CCCC1)Nc1ccc(OCc2ccccc2)cc1,.,20%,46,-1%,.,10µM*
CC1(C)OC(=O)N(CCc2ccccc2)C1(C)O (stereo not given),-6%,-15%,-18,-9%,-14%,-2%
Cc1cccc(N2CCN(C(=O)CNC(=O)c3cccc([N+](=O)[O-])c3)CC2)c1C,-20%,?,-64*,-5%,?,11µM*
O=C(NNC(=O)c1cc(F)c(F)cc1Cl)c1ccc(NS(=O)(=O)c2cccs2)cc1,.,3%,-4,-3%,.,-7%
CCCCNC(=S)N1CCN(Cc2ccc3c(c2)OCO3)CC1,-16%,-20%,-39,-7%,-1%[46.1 µM],-13%
CCOC(=O)c1c(C)[nH]c(C)c1S(=O)(=O)N1CCC(C(=O)Nc2cc(Cl)ccc2OC)CC1,-15%[46.1 µM],60%,-11,.,.,.
CN1CCc2nc(SCC(=O)Nc3ccc(OC(F)(F)F)cc3)c(C#N)c(-c3cccs3)c2C1,5%,2%,-39,1%,?,13µM*
C=CCn1cccc(C(=O)Nc2ccc(Cl)cc2)c1=O,.,10%,13,-1%,.,11µM*
COC(=O)c1c(Oc2ccc(C(C)=O)cc2)nnc(-c2ccccc2)c1-c1ccccc1,?,?,-14,.,6.3µM*,.
O=C(C1COc2ccccc2O1)N1CCN(c2ccc([N+](=O)[O-])cc2)CC1 (stereo not given),7%,0%,-13,-12%,?,22µM*
Cc1ccccc1NC(=S)N1CCN(Cc2ccc3c(c2)OCO3)CC1,-2%,?,-28,?,?,9%
CCOc1ccc(N(C)S(=O)(=O)c2cc(-c3cc(C)no3)ccc2C(C)C)cc1,.,-26%,?,1%,.,?
O=C(Nc1nnc2n1CCS2)c1ccccc1,7%[46.1 µM],23%,-68*,.,.,.
COc1ccc(NC(=O)c2sc3nc4c(cc3c2N)N2CCC4CC2)cc1OC,?,?,-4,.,.,.
COc1ccc(OC)c(NC(=O)c2cc(-c3cc(C)c(C)cc3O)n[nH]2)c1,?,18%,?,-3%,-7%,-11%
SMILES,LASV entry inh,FMDV inh,HCMV antiviral,SARS PLpro yeast,MARV entry inh,HCV inhibitor
COc1cc(C(=O)N2CC(=O)Nc3ccc(C)cc3C2c2ccc(F)cc2)cc(OC)c1OC (stereo not given),-10%[46.1 µM],-20%,16,.,-30%[46.1 µM],.
NC(=O)C1CCN(CC(O)COc2ccc(-c3ccccc3)cc2)CC1 (stereo not given),-18%[46.1 µM],-6%,-33,-1%,?,10µM*
COc1cccc(Cn2c(OC[C@H]3CCCO3)nc3c2c(=O)n(C)c(=O)n3C)c1,.,.,.,.,16%,.
CN(CCc1ccccn1)C(=O)CCC1CCCN(C(=O)CN2CCCCCC2)C1 (stereo not given),18%[46.1 µM],-4%,-22,0%,2%[46.1 µM],3%
O=C(O)c1ncn(Cc2ccc(Br)cc2)c1C(=O)O,-2%,35µM*,?,2%,?,15%
Cc1cc(O)c2c(c1O)C(=O)C(O)=C(O)C2=O,.,-19%,.,.,.,.
CN1C(=O)/C(=C/c2ccc3c(c2)OCO3)N=C1c1ccccc1,1%,18%,-101*,11%,-15%,-2%
COc1ccc(-c2onc(C)c2C)cc1S(=O)(=O)N1CCC(C)CC1,-21%[46.1 µM],-22%,-79*,.,.,.
Cc1c(Cl)cccc1N/C(SCC(=O)N1CCCCCC1)=C(/C#N)c1nc2ccccc2s1,?,?,-101*,5%,11µM*,?
CC(=O)OC[C@]12CCC(C)=C[C@H]1O[C@@H]1[C@H](O)[C@@H](OC(C)=O)[C@@]2(C)[C@]12CO2,.,?,-77*,-10%,.,?
NC(=O)c1ccccc1NC(=O)NC1CCCCC1,-8%,4%,-2,3%,3%,13%
O=[N+]([O-])c1ccc(N2N=C(c3ccccc3)CC2c2ccccc2O)cc1 (stereo not given),.,.,-63*,-14%,.,.
CCOc1ccc(N2CC(C(=O)Nc3cccc(S(=O)(=O)N4CCCC4)c3)CC2=O)cc1 (stereo not given),?,-6%,2,2%,-20%[46.1 µM],10µM*
O=C(Nc1cc(F)ccc1F)N1CCC(CN2CCCC2)CC1,1%[46.1 µM],-10%,7,.,.,.
Cc1ccc2c(c1)c1nc3ccccc3nc1n2CCN1CCOCC1,?,5%,-14,-1%,-22%,13µM*
CC(C)(C)OC(=O)NCc1ccc(CNC(=O)c2nc[nH]c2C(=O)NCc2ccc(CNC(=O)OC(C)(C)C)cc2)cc1,.,13µM*,?,-2%,.,?
CC1CN=C(c2cc(Cl)c(N)c(Cl)c2)c2c3ccccc3[n+]([O-])n21 (stereo not given),.,.,55,.,.,.
Cc1cc(Cl)ccc1OC(C)C(=O)N1CCCN(C(=O)C(C)Oc2ccc(Cl)cc2C)CC1 (stereo not given),?,28µM*,?,-18%,?,?
Cc1cc2c(c(-c3cnccn3)c1)OC(CNC(=O)c1cc(Cl)ccc1F)C2 (stereo not given),.,-8%,.,.,.,.
NC1=NC(=O)C(Cc2cc(Cl)ccc2Cl)S1 (stereo not given),-1%,-2%,-13,9%,8%,11%
CCOC(=O)c1cnc2ccc(OCC)cc2c1NCc1cccnc1,-16%,15%,?,-13%,?,?
COc1ccc(OC)c(N(C)S(=O)(=O)c2ccc3c(c2)NC(=O)CC(=O)N3)c1,0%[46.1 µM],-11%,-3,.,15%[46.1 µM],.
CC(=O)OC[C@H]1O[C@@H](ON=C(C)CCC(=O)OC[C@H]2O[C@H](C#Cc3ccccc3)C=C[C@H]2Oc2ccc(C)cc2)[C@H](OC(C)=O)[C@@H](OC(C)=O)[C@H]1OC(C)=O,.,.,.,.,9%[14.2 µM],.
O=C(CCC(=O)OCCOc1ccccc1)OCCOc1ccccc1,.,-9%,-98*,.,.,.
